Sensor-assay potency score (higher = more potent) data for 14 sequences are collected here from the OligoGym collection.
Further: reference of the scale not given here.

One test concerns the target GHR. The test can be described thus: pooled miR-30 sensor sort-seq; sequence = guide strand. Particulars: shRNA.
On to TAATCTTTGGAACTGGAACTGG, for which the sensor-assay potency score (higher = more potent) was -0.523. Sequence TTCATCAACAGAGAAACACTTT registered a sensor-assay potency score (higher = more potent) of 0.81. Sequence TGAACTTGGATTGCTTAGCTGA had a sensor-assay potency score (higher = more potent) of 0.127. The sequence TAGAAGTCTGTCTGTGTCTGAT returned a sensor-assay potency score (higher = more potent) of -0.00194. TTAGAAGTCTGTCTGTGTCTGA came in with a sensor-assay potency score (higher = more potent) of 0.716. Consider TTCTGGTATAGAACAGCTGTAT, for which the sensor-assay potency score (higher = more potent) was -1.1. The same measure, in the same setting: the figure for TCATACTCCAGAACCATCCATC is -0.368; for TATGAATGGAGGTATAGTCTGG it is 0.0222; for TTTCTGAATATCTGCATTGCGT it is -0.999. On the same count and under the same terms, to TAGCTCAATAAATTCAACCCAA belongs -0.0787. The same measure, in the same setting: to TTAGCTTGATACAATAAGGTAT belongs 0.218.

The target of a further test is GHSR. The test is described as above. Particulars: shRNA.
AAGTCTGAACACTGCCACCCGG: the sensor-assay potency score (higher = more potent) is -1.26. In the case of TTGGACATGATGTTGTACAGAA, the sensor-assay potency score (higher = more potent) stood at 0.099.

TTGCTTGTGGTTCTGGTCCCTG: the sensor-assay potency score (higher = more potent) was -0.711.
